# The supplement of paper PMC10681739
# What was measured:
# RUNX1 [1] = target: RUNX1 (UniProt Q01196); assay: RUNX1 binding intensity (PBM fluorescence), RUNX1 alone (arbitrary fluorescence units); higher = stronger binding; settings: RUNX1 concentration 2 nM; ETS1 concentration 0 nM
# Experimental: (§1)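 Cooperative gcPBM on 36-bp genomic probes with neighbouring ETS1 and RUNX1 sites. Recombinant human RUNX1 (2 nM) was incubated alone or with ETS1 (25 nM) and detected with anti-RUNX1 antibody plus Alexa488 secondary. Values are medians over 4 replicate spots; the RUNX1+ETS1 data were normalised to the RUNX1-only data. The probes sit in constant array flanks that are not printed.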
# RUNX1 [2] = target: RUNX1 (UniProt Q01196); assay: RUNX1 binding intensity (PBM fluorescence) in presence of ETS1, normalised to RUNX1-only experiment (arbitrary fluorescence units); higher = stronger binding; settings: RUNX1 concentration 2 nM; ETS1 concentration 25 nM
# Experimental: as §1
# 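Throughout, for RUNX1 binding intensity (PBM fluorescence) in presence of ETS1, normalised to RUNX1-only experiment: Full-length recombinant human ETS1 or RUNX1 bound to double-stranded 36-bp genomic probes on microarrays, detected by protein-specific primary antibody and Alexa488 secondary, spot fluorescence as median of four replicate spots.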
# 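Throughout, for RUNX1 binding intensity (PBM fluorescence), RUNX1 alone: Full-length recombinant human RUNX1 bound to double-stranded 36-bp genomic probes on a high-density microarray, scored as Alexa488 fluorescence per spot via anti-RUNX1 antibody, median of four replicate spots.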
# Sequence of RUNX1 (Q01196 whole entry): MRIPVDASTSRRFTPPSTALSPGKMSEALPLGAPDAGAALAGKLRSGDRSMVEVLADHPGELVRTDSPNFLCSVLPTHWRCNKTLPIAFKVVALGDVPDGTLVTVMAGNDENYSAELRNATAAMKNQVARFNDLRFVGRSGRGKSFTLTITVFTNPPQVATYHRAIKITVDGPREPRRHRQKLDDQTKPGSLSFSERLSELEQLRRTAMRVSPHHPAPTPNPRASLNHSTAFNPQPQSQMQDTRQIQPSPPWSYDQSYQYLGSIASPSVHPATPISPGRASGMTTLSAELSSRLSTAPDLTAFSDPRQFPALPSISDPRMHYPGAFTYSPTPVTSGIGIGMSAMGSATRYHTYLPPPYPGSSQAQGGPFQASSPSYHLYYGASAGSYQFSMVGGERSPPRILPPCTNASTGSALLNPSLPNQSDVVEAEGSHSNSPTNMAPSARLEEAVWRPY
Sequence,RUNX1 binding intensity (RUNX1 [1]),RUNX1 binding intensity (RUNX1 [2])
GCCGCCGTTTCCTGATTGGTTGTGGGTGGCTACCTC,834,1660
TATCAATAAGGAAGTACAATCACCAAACCACAAGCC,1170,1140
AGCAGGGCTCGCCGGGAAATGTGGTTTCTCCAGCCG,843,952
AATCGCGCAGTTCCGCAGCTGCCGCCCCACAACCGT,863,960
AGGTTCGTGGCAGGAAAGTTTGTGGCAGCAAAGCCT,1190,1100
CTGAGACATCCTGATAATTCTGTGGGTTACCCCAAA,728,1280
GGCGACCAGCTCCGGAAAGCGCGGTGGGGACGCGCT,805,865
ACAGACAGCATCCTGAGCTCGTGGTTAGAACACCCT,841,985
GTCCCCTGAATTTTCCTGTGGTTCTTATCACCAGGT,1180,1360
TTGCTCGGCTTCCTGGAGCTGTGGTCCGTGTGGGCT,708,1020
CCCCTACTTCCCTTTTTGCTGGGCCGCAGTTTCGGT,1490,2220
ACCAGAACTAAAGCGGATAGCGGTTAGAAACGCCCA,872,952
CCATTTCCCCCATCACTTTGAATTGTGGTTCTTCTC,1590,2920
AGGAAACCACAAGTTATTCCCTGCAAAGGTCTTGAT,3320,6430
TCCACAGCCGGTTCCGGCCGGTTCCCACAAGCCCCT,844,1130
GGCGCTAGGCTTCCGGATCGCGGTGGGCGGAGTTCA,678,1230
GCTGTCCGTTTCCGAGATGTTAATGCGGGGTCTTGC,866,1070
GAGTGCCGTTTCCCCCGCTCACCGCGGGCTAGGGAG,942,1040
AACTCCTGGCCGGAACGGCACAGACCGCACTCCCGC,938,917
CCCTTCCTGTGAGGGAGGTTCCAGTTCCCACAGCGG,782,1670
ACGAGAGTCTAGAGGAAACCAACCCGCAACTCACTG,892,868
TCTAGTTCTGGTTTCCGGACCGCATTCGGAACTAGA,786,1350
ACCACACTTCCCAGGAGTCTCTGCGGCCGCGCGGAG,938,801
CTTCTTCCTGCTGAGACTGATACAGCCCGCAAAGCT,994,1800
GACCAATGTAAACAAGGATGTGGGTTCTCCGGCCAC,785,1190
ACACCCCAGGAAGTGGCAGAGACCACAACAAGTCAG,874,1910
